Structures are written as SMILES. Values without a mark were called inactive. Records with an inconclusive call do not appear. Activity calls are given as the source filed them. Unless noted, the call rests on the fitted dose curve; in most records, active means well fitted curve in the direction sought with a large enough effect in the repeat runs; inconclusive means weak or mixed curves; inactive means no such curve, though single readings can be large; an effect the other way counts as inactive or inconclusive.

Our source for the outcome, Potency and max response values is PubChem BioAssay (Tox21).

Assay [1] is described as follows: qHTS assay to identify small molecule agonists of the hypoxia (HIF-1) signaling pathway (AID 1224846; active means well fitted activation curve with a large enough effect in the signal ratio in the repeat runs, not every such curve was filed as active; the % refers to the signal ratio). An outline of the steps:
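Compounds added to ME-180 cells carrying hypoxia-response-element beta-lactamase reporter (0.5% dialyzed FBS, 5 h preplating), 17 h at 37C; agonist activity detected by CCF4-AM B/G FRET read-out.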

Assay [2] in a line: qHTS assay to identify small molecule agonists of H2AX - cell viability counter screen (AID 1224847; calls by dose curve; further: top concentration of the series differs between compounds; nearly all actives have a fitted effect of over 30% in size). An outline of the steps:
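Wild-type CHO-K1 cells (10% FBS medium) were plated overnight at 37C, exposed to compounds at 15 concentrations for 3 hr at 37C (0.76% DMSO final), and viability was read as CellTiter-Glo luminescence after 30 min at room temperature.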

Assay [3] is described as follows: qHTS RealTime-Glo MT Cell Viability Assay in HepG2 cells - 24 hour (AID 1224867). Further: nearly all actives have a fitted effect of over 50% in size. The method in brief: (§1)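 Compound treatment began 5 h after plating HepG2 cells (600/well) with NanoLuc luciferase and prosubstrate. Plates stayed at 37 C for 40 h; luminescence was captured at six time points, 0 h through 40 h.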
A short description of assay [4]: qHTS RealTime-Glo MT Cell Viability Assay in HEK293 cells - 32 hour (AID 1224868). Further: top concentration of the series differs between compounds; nearly all actives have a fitted effect of over 50% in size. An outline of the steps: (§2)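 Quantitative high-throughput screen of the Tox21 10K library in HEK293: cells and RealTime-Glo reagents plated together, compound added at 5 h, luminescence monitored through 40 h at 37 C.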
In general terms: Quantitative high-throughput screening tests each substance at several concentrations.

Assay [5] is described as follows: A CellTox Green Cytotoxicity Assay to monitor cytotoxicity in HEK293 cells - 0 hour (AID 1224869). Further: nearly all actives have a fitted effect of over 50% in size. An outline of the steps:
(§3)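 Fluorescence from a DNA-binding dye excluded by viable cells was measured repeatedly in the same HEK293 wells (600 cells/well) during continuous compound exposure at 37 C. Each assay gives one read point: 0, 8, 16, 24, 32 or 40 h.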

The nature of assay [6]: qHTS RealTime-Glo MT Cell Viability Assay in HepG2 cells - 40 hour (AID 1224870). Further: nearly all actives have a fitted effect of over 50% in size. The method in brief: (§4)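 HepG2 cells mixed with RealTime-Glo MT reagents (NanoLuc plus cell-permeant prosubstrate) were seeded at 600 cells/well, incubated 5 h at 37 C/5% CO2, then pinned with compounds in DMSO; nonlytic luminescence tracked viability during 40 h treatment.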
The nature of assay [7]: A CellTox Green Cytotoxicity Assay to monitor cytotoxicity in HEK293 cells - 40 hour (AID 1224871). Further: nearly all actives have a fitted effect of over 45% in size. The method in brief: as §3
Assay [8] can be described thus: qHTS RealTime-Glo MT Cell Viability Assay in HEK293 cells - 16 hour (AID 1224872). An outline of the steps:
as §2

A short description of assay [9]: qHTS RealTime-Glo MT Cell Viability Assay in HepG2 cells - 8 hour (AID 1224873). Further: nearly all actives have a fitted effect of over 55% in size. The method in brief: as §4
Assay [10] is described as follows: A CellTox Green Cytotoxicity Assay to monitor cytotoxicity in HEK293 cells - 24 hour (AID 1224875). Further: series mostly up to about 77 µM; nearly all actives have a fitted effect of over 45% in size. The method in brief: as §3
Assay [11] in a line: A CellTox Green Cytotoxicity Assay to monitor cytotoxicity in HepG2 cells - 16 hour (AID 1224876). Further: nearly all actives have a fitted effect of over 45% in size. An outline of the steps: (§5)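 Real-time cytotoxicity: fluorescence of a cell-impermeant cyanine dye binding DNA of dead HepG2 cells, measured repeatedly (0–40 h) during compound exposure at 37 C. Cells seeded 600/well with reagent, dosed after 5 h.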
Assay [12] can be described thus: qHTS RealTime-Glo MT Cell Viability Assay in HepG2 cells - 32 hour (AID 1224877). Further: nearly all actives have a fitted effect of over 55% in size. An outline of the steps:
as §1

Assay [13] is described as follows: A CellTox Green Cytotoxicity Assay to monitor cytotoxicity in HepG2 cells - 24 hour (AID 1224878). Further: nearly all actives have a fitted effect of over 45% in size. An outline of the steps: as §5
Assay [14] in a line: A CellTox Green Cytotoxicity Assay to monitor cytotoxicity in HepG2 cells - 40 hour (AID 1224879). Further: nearly all actives have a fitted effect of over 40% in size. The method in brief:
as §5

Assay [15] is described as follows: qHTS RealTime-Glo MT Cell Viability Assay in HEK293 cells - 0 hour (AID 1224880). An outline of the steps: (§6)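 Luminescence, which tracks viable cell number through reduction of the prosubstrate to a NanoLuc substrate, was read over continuous 37 C culture. Cells (600/well) were premixed with reagent and rested 5 h before 23 nL of compound in DMSO was pinned.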
Assay [16] in a line: A CellTox Green Cytotoxicity Assay to monitor cytotoxicity in HEK293 cells - 32 hour (AID 1224881). Further: nearly all actives have a fitted effect of over 40% in size. The method in brief: as §3
Assay [17] is described as follows: A CellTox Green Cytotoxicity Assay to monitor cytotoxicity in HepG2 cells - 0 hour (AID 1224882). Further: nearly all actives have a fitted effect of over 35% in size. An outline of the steps:
as §5

Assay [18] can be described thus: qHTS RealTime-Glo MT Cell Viability Assay in HEK293 cells - 40 hour (AID 1224874). Further: nearly all actives have a fitted effect of over 50% in size. Further: potency means the concentration at half of the fitted maximal effect. The conditions noted are these: RealTime-Glo luminescence; max response: hits give low values. An outline of the steps: as §6
On the % scale 0 is the no-effect control and ±100 the full control effect.

As to `CC(=[OH+])/C=C(/C)[O-].CC(=[OH+])/C=C(\C)[O-].CC(=[OH+])/C=C(\C)[O-].[Al]`, in [1], the result was inactive. Also, the Potency result in assay [2], in assay [3], in assay [4], in [5], in assay [6] and in assay [7] was “inactive” each time. Also, the Potency result in assay [8], in assay [9], in [10], in assay [11], in [12] and in assay [13] was “inactive” each time. In addition, the Potency entry in assay [14], in assay [15], in [16] and in [17] was “inactive” in each case.
Turning to `CC(O)C#N` (centres undefined), the call in assay [1] was inactive. The Potency entry in [2], in assay [3], in assay [4], in assay [5], in assay [7] and in assay [8] was “inactive” in each case. Besides, the Potency result in assay [9], in assay [10], in [12], in [13], in [14] and in [15] was “inactive” in each case. For the same molecule, the Potency entry in assay [16] and in assay [17] was “inactive” each time. Besides, the max response in assay [18] is -0.282%.
Consider `Nc1ccc([N+](=O)[O-])cc1Cl`, for which the outcome in assay [1] was inactive. For the same molecule, the Potency entry in assay [2], in [3], in [4], in assay [5], in assay [6] and in assay [7] was “inactive” in each case. The Potency entry in [8], in [9], in assay [10], in assay [11], in [12] and in assay [13] was “inactive” throughout. Further, the Potency result in assay [14], in assay [15] and in [16] was “inactive” in each case.
Turning to `CC(=O)[O-].[Tl+]`, the result in assay [1] was inactive. Further, the Potency entry in assay [2], in assay [3], in assay [5], in [6], in assay [7] and in [8] was “inactive” in each case. Further, the Potency entry in assay [9], in assay [10], in assay [11], in [12], in [13] and in assay [14] was “inactive” throughout. Further, the Potency entry in assay [15], in [16] and in [17] was “inactive” throughout. Besides, the Potency in [18] is 27.7 µM (active).
Take `ClC1=C(Cl)[C@]2(Cl)[C@H]3[C@H]([C@H]4C=C[C@H]3C4)[C@@]1(Cl)C2(Cl)Cl`: the molecule was called inactive in assay [1]. Moreover, the Potency entry in assay [2], in [3], in [4], in assay [5], in assay [6] and in assay [8] was “inactive” each time. Also, the Potency entry in assay [9], in assay [10], in assay [11], in assay [13], in assay [15] and in assay [17] was “inactive” in each case. Besides, the max response in [18] was -13.1%.
Turning to `CC(=O)Nc1ccc2c(c1)Cc1ccccc1-2`, the call in [1] was inactive. For the same molecule, the Potency result in assay [2], in assay [3], in assay [4], in assay [5], in [6] and in assay [7] was “inactive” each time. The Potency result in assay [8], in assay [9], in assay [10], in assay [12], in assay [13] and in assay [14] was “inactive” each time. The Potency result in assay [15], in [16] and in assay [17] was “inactive” throughout.
Turning to `N#CNC#N`, in assay [1], the molecule was classed as inactive. In addition, the Potency entry in [2], in assay [3], in assay [4], in [5], in [6] and in assay [7] was “inactive” each time. In addition, the Potency result in [8], in assay [9], in assay [10], in [12], in assay [13] and in assay [14] was “inactive” each time. For the same molecule, the Potency result in assay [15], in assay [16] and in [17] was “inactive” in each case. Also, the max response in assay [18] is 1.5%.
Consider `CN(CCCC(=O)c1cccnc1)N=O`, for which the molecule was called inactive in assay [1]. Further, the Potency result in assay [2], in [3], in assay [4], in assay [5], in assay [7] and in assay [8] was “inactive” throughout. In addition, the Potency result in assay [9], in assay [10], in [12], in assay [13], in assay [14] and in assay [15] was “inactive” each time. The Potency result in assay [16] and in assay [17] was “inactive” each time. Moreover, the max response in [18] is 13.5%.
